Source: PubChem (National Center for Advancing Translational Sciences (NCATS))
The list is not random: actives were taken first. Their share in the collection is about 19%.
TDP1 cell CPT: DT40-hTDP1 cell growth loss with CPT. chicken DT40 Tdp1-/-;hTDP1 cells + 20 nM CPT, ATP luminescence, 48 h. 420,000 compounds, 12% hits. Potency, µM (titrated, usually from 46.2 µM), for the others: at the top dose activity change, negative = growth inhibition, most hits filed as inhibitors; further: nearly all actives have a fitted effect of over 55% in size
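Chicken DT40 Tdp1-/- cells complemented with human TDP1, 400 cells/well, exposed to compounds plus 20 nM camptothecin for at least 48 h at 37 C; viability read as ATP content by CellTiter-Glo luminescence.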
DT40 TDP1 no CPT: qHTS for Inhibitors of human tyrosyl-DNA phosphodiesterase 1 (TDP1): qHTS in cells in absence of CPT | DT40 Tdp1-/- hTDP1 cells, no CPT, ATP luminescence, 48 h | Potency, µM (titrated, usually from 46.2 µM), for the others: at the highest dose activity change, negative = growth inhibition, usual class: inhibitors | 420,000 compounds, 15% hits; further: nearly all actives have a fitted effect of over 55% in size
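Growth kinetics read by CellTiter-Glo luminescence after ≥48 hr at 37 °C. Cells: DT40 Tdp1-/- stably carrying human TDP1, 400 per well, compound exposure in the absence of CPT (DMSO vehicle).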
TDP1 block: blocks human tyrosyl-DNA phosphodiesterase 1; Q9NUW8; AID 485290; Potency, µM (top dose mostly 130 µM), for the others: at the top dose activity change, negative = inhibition, actives largely listed as inhibitors; recombinant TDP1, AlphaScreen DNA substrate cleavage; 350,000 compounds, 0.28% hits; further: nearly all actives have a fitted effect of over 40% in size
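Enzyme-compound mixtures sat 15 min at room temperature, followed by a 5 min reaction with 15 nM final substrate and 10 min with AlphaScreen beads. Recombinant human Tdp1 was used at 1 nM final.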
VP16 counter: counter-screen for ROR gamma inhibitors: Gal4-VP16 reporter. Drosophila S2 Gal4-VP16 UAS-luciferase, luminescence, 20 h. Potency, µM (titrated, usually from 53.6 µM), without a hit: at the highest dose activity, negative = inhibition, hits mostly inhibitors. 310,000 compounds, 3.5% hits. AID 2546;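 further: Gal4-VP16 expression switched on by copper sulfate through the metallothionein promoter; nearly all actives have a fitted effect of over 50% in size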
RORgamma inh: inhibitors of mouse ROR gamma transcriptional activity; Drosophila S2 Gal4-RORgamma UAS-luciferase reporter, 20 h; Potency, µM (top dose mostly 53.6 µM), without a hit: top-dose activity change, negative = inhibition, usual class: inhibitors; 310,000 compounds, 5.4% hits; further: nearly all actives have a fitted effect of over 60% in size
Target sequence (P51450 whole entry, looked up, the tested form may be a part): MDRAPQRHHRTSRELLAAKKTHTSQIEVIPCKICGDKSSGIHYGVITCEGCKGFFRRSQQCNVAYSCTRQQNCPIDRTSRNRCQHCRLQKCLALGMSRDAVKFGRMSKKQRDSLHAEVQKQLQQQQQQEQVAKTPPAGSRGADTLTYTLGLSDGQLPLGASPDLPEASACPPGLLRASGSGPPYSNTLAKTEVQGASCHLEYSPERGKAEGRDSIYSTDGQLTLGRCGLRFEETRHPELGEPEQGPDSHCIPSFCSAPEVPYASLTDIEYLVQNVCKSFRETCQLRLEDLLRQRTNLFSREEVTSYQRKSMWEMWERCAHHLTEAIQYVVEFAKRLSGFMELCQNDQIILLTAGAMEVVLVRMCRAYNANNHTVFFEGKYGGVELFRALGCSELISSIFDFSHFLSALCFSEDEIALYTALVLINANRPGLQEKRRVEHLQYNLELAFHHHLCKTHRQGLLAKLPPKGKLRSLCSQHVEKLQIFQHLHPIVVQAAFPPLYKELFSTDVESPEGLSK
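Compounds are pin-transferred onto Drosophila Schneider cells expressing a copper-inducible Gal4–ROR gamma transactivation domain fusion. After 1 hr, copper sulfate is added to 700 uM final; luciferase is read 20 hr later.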
An asterisk follows results filed as active; ? = inconclusive; nt = no result shown; [ ] = remark or other dose. The call rests on the fitted dose curve; in most records, active means well fitted curve in the direction sought with a large enough effect; inconclusive means small, poorly fitted or top-dose-only effect, or another doubt; inactive means no such curve, though single readings can be large; an effect the other way counts as inactive or inconclusive. On the % scale 0 is the no-effect control and ±100 the full control effect; potency means the concentration at half of the fitted maximal effect.

SMILES	TDP1 cell CPT	DT40 TDP1 no CPT	TDP1 block	VP16 counter	RORgamma inh
O=C(COC(=O)CCc1nc2ccccc2c(=O)[nH]1)Nc1c(Cl)cccc1C(F)(F)F	2%	-16%	nt	nt	nt
O=C(OCC(=O)N1CCCc2ccccc21)c1cccnc1Cl	-9%	15%	0%	-5%	-25%
CC(c1nnc(SCC(=O)c2c(N)n(C3CC3)c(=O)[nH]c2=O)n1-c1ccc(F)cc1)N(C)C (configuration not stated)	4%	2.9µM*	2%	nt	nt
CCOc1cc(CNCCSc2nnnn2C)cc(Cl)c1OCc1ccc(Cl)cc1	13µM*	13µM*	5%	nt	nt
CCOC(=O)C[C@H]1c2cc(F)ccc2S(=O)(=O)N1C1CCCCC1	3%	-11%	nt	nt	nt
Cc1cccc(OCC(=O)OC(C)CN2CCCCC2)c1 (configuration not stated)	-22%	9%	35µM*	0%	-9%
CCc1noc(C)c1C(=O)N1CCCSC1=Nc1ccccc1C(C)C	-24%	?	-6%	nt	nt
COc1cnc(-c2ccccn2)nc1Oc1ccc(Cl)c2ccccc12	1.3µM*	1.2µM*	10%	7.9µM*	1.3µM*
COc1cc2c(cc1OC)C(C)N(C(=O)C1COc3ccccc3O1)CC2 (configuration not stated)	16µM*	26µM*	3%	4%	?
COc1ccccc1C(=O)N1CCOc2ccc(C(C)(O)CCn3cccn3)cc2C1 (configuration not stated)	-14%	-16%	nt	nt	nt
COc1cnc(-c2ccccc2)nc1Oc1ccc(C(C)(C)C)cc1	-9%	-25%	5%	2%	41%
CCOC(=O)C1=C[C@@H](c2ccccc2)N(S(=O)(=O)c2ccc(C)cc2)[C@H]1c1cccc(Cl)c1	?	23µM*	nt	nt	nt
CCn1c(C)c(C)c2cc(C(=O)NCCc3ccco3)ccc21	-13%	-2%	13%	-7%	17%
CSC1=C(C#N)C(c2ccccc2Cl)C2=C(N1)c1ccccc1C2=O (configuration not stated)	23µM*	18µM*	1%	12%	-14%
S=c1nc(-c2ccccc2)n(CCCn2ccnc2)c2c1CCCC2	-11%	2%	7%	0%	-8%
O=C(Nc1nnc2n1CCS2)c1cc(C(F)(F)F)cc(C(F)(F)F)c1	5.8µM*	4.6µM*	7%	nt	nt
CC(=O)Oc1ccc2oc3c(c2c1)C(=O)CCC3	7%	-2%	3%	12%	-8%
COc1ccccc1N1CCN(C(=O)c2cc3c(C)nc4ccccc4c3o2)CC1	6.5µM*	4.1µM*	7%	?	42%
CCOc1ccc(CCN2C(=S)N([C@@H](CC(C)C)CN3CCCC3CN3C(=S)NC[C@@H]3CC(C)C)C[C@@H]2CC(C)C)cc1 (some centres not stated)	?	18µM*	nt	nt	nt
CC(=O)c1sc(NC(=O)C2(F)C(F)(F)C(F)(F)C(F)(F)C(F)(F)C2(F)F)nc1C	4.1µM*	5.8µM*	6%	3.5µM*	4µM*
O=C1C=C(N2CCOCC2)c2ccccc2C1=O	2.6µM*	2.3µM*	nt	3.2µM*	4µM*
CCc1ccccc1NC(=O)Nc1cccs1	-7%	-11%	3%	?	?
CC(=O)c1cccc(NC(=O)C2CCCN(S(=O)(=O)c3ccc(F)cc3)C2)c1 (configuration not stated)	?	?	5%	-14%	13%
COc1ccc(Cc2nc3ccc(C(=O)N4CCCCC4CO)cc3o2)cc1OC (configuration not stated)	?	21µM*	nt	nt	nt
Cc1cc(C)c(C(O)c2ncc(-c3ccccc3F)[nH]2)c(C)c1 (configuration not stated)	15µM*	?	nt	nt	nt
SMILES	TDP1 cell CPT	DT40 TDP1 no CPT	TDP1 block	VP16 counter	RORgamma inh
CCCc1nc(SCC(=O)N2CCN(c3ccccc3)CC2)c2c(=O)n(C)c(=O)n(C)c2n1	6.5µM*	7.3µM*	3%	-2%	?
COc1ccc(C(CNC(=O)c2ccc(S(=O)(=O)N(C)C)cc2)N2CCCCC2)cc1 (configuration not stated)	12%	-9%	-5%	5%	8%
Cc1nn2c(N3CCCC3)cc(C(C)C)nc2c1-c1ccccc1	?	?	-2%	-2%	14µM*
c1ccc(CNc2nc(-c3ccoc3)nc3ccccc23)cc1	?	?	nt	16%	31%
Cc1ccc(C(C)C)c(OCC(=O)Nc2ccc(-c3nc4ncccc4o3)cc2C)c1	-1%	-14%	-1%	nt	nt
COc1ccc(CC(=O)NCc2ccc3c(c2)CCN3C(=O)c2ccc(C)cc2)cc1OC	13µM*	12µM*	9%	nt	nt
O=C(O)C(CCc1ccccc1)N1CCOCC1 (configuration not stated)	-13%	?	nt	nt	nt
N#CC1(P(=O)(c2ccccc2)c2ccccc2)CCCC1	10%	-7%	11%	-15%	-29%
